Results filed as inconclusive are left out. A call without a number means that no potency is given here. Activity calls are given as the source filed them. Unless noted, calls follow the shape of the dose curve; as a rule, active = well fitted curve in the direction sought with a large enough effect; inconclusive = small, poorly fitted or top-dose-only effect, or another doubt; inactive = no such curve, though single readings can be large; an effect the other way counts as inactive or inconclusive.
What was measured:
[1] = Counterscreen for APE1 Inhibitors: Fluorescent Dye Displacement Validation Assay (AID 1707)
How it was run: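 Loss of Thiazole Orange fluorescence marks promiscuous DNA binders. The dye (250 nM) is mixed with 50 nM abasic-site dsDNA in pH7.5 Tris buffer containing MgCl2, then compounds are added and emission is read once.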

[2] = qHTS for differential inhibitors of proliferation of Plasmodium falciparum line 7G8 (AID 1815);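 also: parasite growth measured after three days of incubation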; also: potency is read from the fitted curve at half-maximal effect
[3] = qHTS for differential inhibitors of proliferation of Plasmodium falciparum line GB4 (AID 1816); settings: Potency: Plasmodium falciparum GB4 proliferation inhibition;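 also: parasite growth measured after 72 h incubation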; also: potency is read from the fitted curve at half-maximal effect
[4] = qHTS for differential inhibitors of proliferation of Plasmodium falciparum line 3D7 (AID 1876); also: potency is read from the fitted curve at half-maximal effect
[5] = qHTS for differential inhibitors of proliferation of Plasmodium falciparum line D10 (AID 1877);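 also: parasites grown with compound for 72 h before DNA staining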; also: potency is read from the fitted curve at half-maximal effect
[6] = qHTS for differential inhibitors of proliferation of Plasmodium falciparum line Dd2 (AID 1882); settings: Potency: Plasmodium falciparum Dd2 proliferation inhibition; also: nearly all actives have a fitted effect of over 65% in size; also: potency is read from the fitted curve at half-maximal effect
How it was run: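 RBC culture, 0.3% parasitemia / 2.5% Hct final; cpd added by pin tool in DMSO; 72 h, 37 C, 5% CO2; lysis buffer + SYBR Green I, o/n RT dark; FI 485/535; norm. to artemisinin 0.29 uM and DMSO.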

[7] = qHTS for differential inhibitors of proliferation of Plasmodium falciparum line W2 (AID 1883); settings: Potency: Plasmodium falciparum W2 proliferation inhibition;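 also: parasites grown with compound for 72 h before lysis and staining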; also: potency is read from the fitted curve at half-maximal effect
[8] = qHTS for differential inhibitors of proliferation of Plasmodium falciparum line HB3 (AID 1886); settings: Potency: Plasmodium falciparum HB3 proliferation inhibition;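 also: parasites grown with compound for 72 h before SYBR Green readout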; also: potency is read from the fitted curve at half-maximal effect
[9] = qHTS Assay for Modulators of Human Peripheral Myelin Protein 22 (PMP22) Expression/Activity (AID 1967; active = well fitted curve in the direction sought with a large enough effect in the signal ratio; the % refers to the signal ratio)
How it was run: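 Mouse MSC80 Schwann line, Pmp22 promoter–CBG68 reporter, EF-alpha–CBR internal control. 24h compound exposure, 37 °C/5% CO2, DMEM + 10% FBS. Readout: corrected green/red luminescence ratio, normalized to untreated cells; concentration-response curves fitted and classified.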

[10] = target: Endonuclease 4 (Escherichia coli (strain K12)) (UniProt P0A6C1); assay: Counterscreen for APE1 Inhibitors: qHTS Validation Assay for Inhibitors of Endonuclease IV (AID 1708)
How it was run: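 Measured as reaction progress, the fluorescence gain between first and third kinetic reads after adding 50 nM TAMRA/BHQ-2 THF duplex to 2 nM enzyme preincubated 15 min with compound; 2 mM MgCl2, pH 7.5.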

SMILES | Potency [1] | Potency [2] | Potency [3] | Potency [4] | Potency [5] | Potency [6] | Potency [7] | Potency [8] | outcome [9] | Potency [10]
C#CCN1C(C)=C(C(=O)OC)C(c2cccc([N+](=O)[O-])c2)C(C(=O)OCC)=C1C (stereo not drawn) | inactive | 7.94 µM (active) | 7.08 µM (active) | 11.2 µM (active) | 14.1 µM (active) | 12.6 µM (active) | 4.47 µM (active) | 7.94 µM (active) |  | 
CC(=O)SCC[N+](C)(C)C | inactive | inactive | inactive | inactive | inactive | inactive | inactive | inactive | inactive | 
CC(C)(C=O)Cc1cc(C(C)(C)C)c(O)c(C(C)(C)C)c1 | inactive | inactive | inactive | inactive | inactive | inactive | inactive | inactive |  | 
CN(C)c1nc2c(Br)c(Br)c(Br)c(Br)c2[nH]1 | inactive | inactive | inactive | inactive |  |  |  |  |  | 
CCN1/C(=C/C(C)=O)Sc2ccc(OC)cc21 | inactive |  |  |  | inactive | inactive | 14.1 µM (active) |  |  | inactive
N=C(N)SCCc1ccc(CCSC(=N)N)cc1 | inactive |  |  | inactive |  | inactive | 11.2 µM (active) | inactive | inactive | inactive
Cn1c(=O)c2[nH]c(-c3ccccc3)nc2n(C)c1=O | inactive | inactive | inactive | inactive | inactive | inactive |  | inactive | inactive | 
Nc1ccn([C@@H]2O[C@H](CO)[C@@H](O)[C@@H]2O)c(=O)n1 | inactive | inactive | inactive | inactive | inactive | inactive | inactive | inactive |  | 
O=C(c1cc(O)c(O)c([N+](=O)[O-])c1)c1ccccc1F | inactive |  |  | inactive | inactive |  |  | inactive |  | inactive
CO/N=C(\C(=O)N[C@@H]1C(=O)N2C(C(=O)O)=C(COC(C)=O)CS[C@H]12)c1csc(N)n1 (stereo in doubt) | inactive | inactive | inactive | inactive | inactive | inactive |  | inactive | inactive | 
CC(C)(C)c1ccc(S(=O)(=O)/C=C/C#N)cc1 | inactive | 10 µM (active) | 14.1 µM (active) | 10 µM (active) | 12.6 µM (active) | 11.2 µM (active) | 7.08 µM (active) | 8.91 µM (active) |  | 
O=C(O)c1cc(=O)c2ccccc2[nH]1 | inactive | inactive | inactive | inactive | inactive | inactive | inactive | inactive | inactive | 
CN(C)C(N)=NCCC[C@H](N)C(=O)O | inactive | inactive | inactive | inactive | inactive | inactive | inactive | inactive |  | 
O=C1NC(O)=NC1(c1ccccc1)c1ccccc1 | inactive | inactive | inactive | inactive | inactive | inactive | inactive | inactive |  | 
Cc1ccc(C(=O)O[C@H](C(=O)O)[C@@H](OC(=O)c2ccc(C)cc2)C(=O)O)cc1 (tested in a mixture with another compound) | inactive | inactive | inactive | inactive | inactive | inactive | inactive | inactive | inactive | 
O=C(O)CNC(=O)C(CS)Cc1ccccc1 (stereo not drawn) | inactive | inactive | inactive | inactive | inactive | inactive | inactive | inactive | inactive | 
CC[C@@H](C)[C@H]1O[C@]2(CC[C@@H]1C)C[C@@H]1C[C@@H](C/C=C(\C)[C@@H](O[C@H]3C[C@H](OC)[C@@H](O[C@H]4C[C@H](OC)[C@@H](O)[C@H](C)O4)[C@H](C)O3)[C@@H](C)/C=C/C=C3\CO[C@@H]4[C@H](O)C(C)=C[C@@H](C(=O)O1)[C@]34O)O2 | inactive | 2 µM (active) | 1.12 µM (active) | 0.794 µM (active) | 2.51 µM (active) | 1.78 µM (active) | 1 µM (active) | 1.12 µM (active) |  | 
c1ccc(-c2ccccn2)nc1 | inactive |  | inactive | inactive | inactive |  |  | inactive | inactive | inactive
O=C(O)CCCC[C@@H]1CCSS1 | inactive | inactive | inactive | inactive | inactive | inactive | inactive | inactive |  | 
CC(C)(C)NCC(O)COc1nsnc1N1CCOCC1 (stereo not drawn) | inactive |  |  | inactive | inactive |  |  | inactive | inactive | inactive
COc1cccc(OC)c1OCCNCC1COc2ccccc2O1 (stereo not drawn) | inactive | 7.94 µM (active) |  |  |  |  | 3.98 µM (active) |  |  | inactive

SMILES | Potency [1] | Potency [2] | Potency [3] | Potency [4] | Potency [5] | Potency [6] | Potency [7] | Potency [8] | outcome [9] | Potency [10]
O=C(O)CC1CCCc2ccccc2C1O (stereo not drawn) | inactive | inactive | inactive | inactive | inactive | inactive | inactive | inactive | inactive | 
O=C1C(SCCO)=C(SCCO)C(=O)c2ccccc21 | inactive | 3.16 µM (active) | 2 µM (active) | 2.24 µM (active) | 11.2 µM (active) | 6.31 µM (active) | 10 µM (active) | 2 µM (active) |  | 
NC[C@@H]1O[C@H](C23CC4CC(CC(C4)C2)C3)Cc2c1ccc(O)c2O | inactive | 2 µM (active) | 2 µM (active) | 2.24 µM (active) | 3.16 µM (active) | 8.91 µM (active) | 2.24 µM (active) | 2.82 µM (active) |  | 
NC(CCCP(=O)(O)O)C(=O)O (stereo not drawn) | inactive | inactive | inactive | inactive | inactive | inactive | inactive | inactive |  | 
N#C/C(=C\c1ccc(O)c(O)c1)C(=O)c1ccc(O)c(O)c1 | inactive |  |  | 10 µM (active) |  |  | 12.6 µM (active) | 12.6 µM (active) |  | inactive
O=c1[nH]c2cc(Cl)c(Cl)cc2[nH]c1=O | inactive |  |  | 2.51 µM (active) |  | inactive | 3.55 µM (active) |  |  | inactive
O=C(O)/C=C/C(O)c1ccc(Cl)cc1 (stereo not drawn) | inactive | inactive | inactive | inactive | inactive | inactive | inactive | inactive |  | 
CN(C)CCC(c1ccc(Cl)cc1)c1ccccn1 (stereo not drawn) | inactive |  |  |  | inactive |  |  | inactive |  | inactive
Ic1ccc(N2CCN(Cc3c[nH]c4ncccc34)CC2)cc1 | inactive |  |  |  |  | inactive | 2.51 µM (active) | 11.2 µM (active) |  | inactive
CCCCC/C=C\CC(O)/C=C/c1cccc(CC(O)CCCCO)n1 (stereo not drawn) | inactive |  |  | 14.1 µM (active) |  |  |  |  |  | inactive
NC(N)=NC(=O)c1nc(Cl)c(N2CCCCCC2)nc1N | inactive | 8.91 µM (active) | 12.6 µM (active) | 4.47 µM (active) | 7.94 µM (active) |  | 2.82 µM (active) | 7.94 µM (active) |  | 
COC1=C(OC)C(=O)c2ccccc2C1=O | inactive | 8.91 µM (active) | 10 µM (active) | 10 µM (active) | 11.2 µM (active) |  | 11.2 µM (active) | 11.2 µM (active) |  | 
CCCCCC(O)c1cccc(OCc2ccc3ccccc3n2)c1 (stereo not drawn) | inactive | 6.31 µM (active) | 10 µM (active) |  | 15.8 µM (active) | 7.94 µM (active) | 6.31 µM (active) | 12.6 µM (active) |  | 
Cc1ccc(O)c(N=Nc2ccccc2)n1 | inactive | 11.2 µM (active) | 12.6 µM (active) |  |  |  | 10 µM (active) |  |  | 
CCCCCCCCCCCCCCCC(=O)OC(CC(=O)O)C[N+](C)(C)C (stereo not drawn) | inactive | inactive | inactive |  | inactive | inactive |  | inactive | inactive | 
CN1CCc2ccccc2Cc2[nH]c3ccccc3c2CC1 | inactive | 7.08 µM (active) | 10 µM (active) | 7.08 µM (active) | 12.6 µM (active) |  | 5.62 µM (active) | 10 µM (active) |  | 
S=C(S)OC1CC2CC1C1CCCC21 (stereo not drawn) | inactive | inactive | inactive | inactive | inactive |  | inactive | inactive | inactive | 
O=c1[nH]c2cc(C(F)(F)F)ccc2n1-c1cc(C(F)(F)F)ccc1O | inactive | 4.47 µM (active) | 3.98 µM (active) |  | 10 µM (active) | 8.91 µM (active) | 7.08 µM (active) | 12.6 µM (active) |  | 
Fc1cccc(/C=N/N=C/c2cccc(F)c2)c1 | inactive | inactive | inactive |  | inactive |  |  | inactive |  | 
N[C@@H](CC(=O)O)C(=O)O | inactive | inactive | inactive | inactive | inactive |  | inactive | inactive |  | 

From PubChem BioAssay (NCATS)
